CRFBP-R2 block = antagonists of CRF-binding protein/CRF-R2 receptor complex. HEK293 CRF-R2/CRF-BP, CRF-induced calcium fluorescence. inhibition, % at 11.8 µM. 350,000 tested, 0.59% active. AID 588475;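 active = inhibition of the ligand-induced calcium signal above about 50% at the single tested concentration, limit read from the data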
TMEM16A inh = blocks the mouse calcium-activated chloride channel TMEM16A. Q8BHY3. HEK293 TMEM16A/YFP iodide influx fluorescence, ionomycin. normalized B-score (activity score, 25-100; higher = stronger inhibition) at 10 µM. 310,000 tested, 1.2% active. AID 588511;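 active = ratio plate-corrected score three or more library SD toward inhibition, starting fluorescence score within five deviations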;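 note: score derived from kinetic fluorescence span divided by baseline fluorescence per well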
NR3A LBD binder = modulates the human NR3A ligand-binding domain; 340,000 tested, 2.5% active; Tm shift relative to glycine control, % at 25 µM; NR3A LBD differential scanning fluorimetry, Tm shift; 0% = protein alone, 100% = glycine-bound protein;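 active = melting temperature shift of at least 10% of the positive control shift, at one fixed dose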
MPTP block = permeability transition pore inhibition. isolated mouse mitochondria, Ca2+ swelling absorbance, 30 min. inhibition, % at 10 µM. 360,000 tested, 1.4% active. AID 602449;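 active = inhibition of 50% or more, scaled per plate between neutral and stimulator controls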;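 note: 0% = DMSO wells given calcium and 100% = 1 mM EGTA wells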
TMEM16A act = activates or potentiates the mouse TMEM16A chloride channel. Q8BHY3. HEK293 TMEM16A/YFP-H148Q/I152L, iodide quench fluorescence; active compounds read low. B-score at 10 µM. 340,000 tested, 0.3% active. AID 623877;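 active = fluorescence-ratio B-score plate-corrected deviation score at least 3 library SD below zero, with starting fluorescence score within 5 deviations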;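 note: channel opened by trigger with iodide after compound preincubation; score built on the fluorescence ratio of max minus min over baseline; more negative score means more quench and so TMEM16A activation or potentiation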
CRFR2-BP ag = CRF-BP/CRF-R2 complex agonism. 350,000 tested, 0.46% active. HEK293 CRF-R2/CRF-BP, calcium dye fluorescence (FLIPR); percent of saturating CRF peptide response. AID 588473. activation, % at 13.2 µM;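 active = activation of at least 50%, plus an integration ratio under a set limit after plate pattern correction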;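 note: plate controls were neutral control wells without compound for no effect and CRF at EC100 for full effect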
Rh123 counter = Rhodamine 123 counter-screen of mitochondrial pore hits. isolated mitochondria, membrane potential, Rhodamine 123 fluorescence. inhibition, % at 10 µM. 5,000 tested, 78% active. shares compounds with MPTP block; in the data active = inhibition above about 22%;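 note: 0% = DMSO vehicle and 100% = positive control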
MPTP abs DR = dose response confirmation of mitochondrial permeability transition pore inhibitors; IC50, µM; 780 tested, 58% active; isolated mitochondria swelling, absorbance; AID 651561; shares compounds with MPTP block; in the data active = IC50 below about 20 µM
MPTP counter DR = counter-screen for mitochondrial permeability transition pore inhibitors, dose response. IC50, µM. isolated mitochondria counterscreen, fluorescence read-out. shares compounds with MPTP block. 780 tested, 49% active; in the data active = IC50 below about 80 µM
Numbers without * were called inactive; i = inactive; · = no result given. This is a sample that favours compounds with a hit; in the whole collection about 5.1% have one here.

SMILES	CRFBP-R2 block	TMEM16A inh	NR3A LBD binder	MPTP block	TMEM16A act	CRFR2-BP ag	Rh123 counter	others
CC1CCC2C(=O)N(c3ccc(Cc4ccncc4)cc3)C(=O)C2C1 (stereo unspecified)	22.9	i	-0.2	86.6*	i	5.8	89.1*
Cc1ccc(NC(=O)Nc2nc3ccc(S(C)(=O)=O)cc3s2)cc1	1.6	·	27.7*	64.8*	i	0.4	70.3*
CC(C)Cc1csc(NC(=O)c2ccc(F)cc2)c1C(=O)O	69.4*	i	-2.2	53.1*	i	3.4	71.4*
COC1OC2COC(c3ccccc3)OC2C(OC(C)=O)C1OC(C)=O (stereo unspecified)	1.1	·	-1.0	-1.2	i	-2.5	·
CN(C)CCCN(C(=O)c1ccc(S(=O)(=O)N2CCc3ccccc3C2)cc1)c1nc2c(F)cc(F)cc2s1	-28.7	i	·	90.9*	i	-0.4	-8.8
N/C(=N\OC(=O)c1ccc(Br)o1)c1cccnc1	-6.3	i	0.0	0.2	i	0.1	·
CCC(C)Nc1nc(OC(C(F)(F)F)C(F)(F)F)nc(OC(C(F)(F)F)C(F)(F)F)n1 (stereo unspecified)	-10.6	i	0.9	60.0*	i	4.2	59.6*
CC(C)Cc1ccc(C(C)C(=O)Nc2ccc(O)cc2)cc1 (stereo unspecified)	-16.1	100*	-3.9	73.0*	i	78.1*	37.9*
Cc1cc(CN2CCC(N3CCC(C(=O)NC4CC4)CC3)CC2)cc(C)c1O	2.5	i	1.9	0.5	i	-0.4	·
CN(C)CCCN(C(=O)COc1ccc(Cl)cc1)c1nc2cc3c(cc2s1)OCCO3	-5.8	i	1.4	86.6*	i	1.0	-25.7	MPTP abs DR=4.28*;MPTP counter DR=73.9*
O=C(Nc1ccc(Cl)cc1)c1cnc(-c2ccccc2)nc1-c1ccccc1	-12.4	i	6.6	72.6*	i	7.4	36.2*
O=C1OC(c2ccccc2)(c2ccc(O)cc2)c2ccccc21 (stereo unspecified)	-1.9	·	-27.2	1.1	i	-1.8	·
COc1ccc(C(O)c2nc(-c3ccncc3)cs2)cc1 (stereo unspecified)	·	·	·	56.6*	·	·	66.2*
CN(C)CCCN(C(=O)CCc1ccccc1)c1nc2ccc(Cl)cc2s1	-65.2	i	0.7	93.2*	i	33.6	-16.6
COc1cccc(Nc2nc3ccccc3nc2NS(=O)(=O)c2cccs2)c1	25.4	i	21.1*	58.4*	i	4.2	70.6*
CCCc1nc(SCC(=O)N2CCC(Cc3ccccc3)CC2)c2c(=O)n(C)c(=O)n(C)c2n1	-15.2	i	1.4	52.5*	i	1.5	-6.9
Fc1ccc(NC(=S)Nc2ccc(Br)cc2)cc1	38.1	i	15.0*	72.7*	i	2.5	92.8*
C/C(=N\NC(=O)CCc1c(C)n[nH]c1C)c1ccc([N+](=O)[O-])cc1	-10.5	i	-1.4	4.0	i	-4.2	·
CC(/C=C/c1ccccc1)=N\NC(=O)c1ccc2c(c1)OCCO2	4.7	i	1.4	0.3	i	-0.8	·
COC(=O)Cn1c(CN2CCC(Cc3ccccc3)CC2)nc2c1c(=O)n(C)c(=O)n2C	12.3	25*	2.1	56.1*	i	0.2	103.3*
O=C(NC1CCCCC1)C(c1ccnc2ccccc12)n1c(=O)c(-c2ccco2)nc2ccccc21 (stereo unspecified)	·	·	·	1.5	·	·	·
C(=NN=C(NN=Cc1cccs1)NN=Cc1cccs1)c1cccs1	7.0	·	-17.2	1.9	i	-0.1	·
Cc1c(NC(=O)Nc2ccc(Cl)c(Cl)c2)sc(=S)n1C	-4.0	i	21.6*	50.7*	i	1.5	63.9*
O=C(/C=C/c1ccccc1)NC(NC(=S)Nc1cccc(Cl)c1)C(Cl)(Cl)Cl (stereo unspecified)	10.2	i	28.9*	93.4*	i	0.2	84.2*
O=C(O)C(Cc1ccccc1)N1C(=O)C2C3CCC(C3)C2C1=O (stereo unspecified)	-28.8	·	·	0.7	·	8.7	·
SMILES	CRFBP-R2 block	TMEM16A inh	NR3A LBD binder	MPTP block	TMEM16A act	CRFR2-BP ag	Rh123 counter	others
Cc1ccc(NC(=O)C2CCN(S(=O)(=O)c3ccc4c(c3)NC(=O)C(C)S4)CC2)cc1C (stereo unspecified)	-1.4	i	-1.2	97.5*	i	1.9	88.6*
O=C(Nc1ccc(Cl)cc1)Nc1nnc(SCc2ccc(Cl)cc2)s1	1.9	i	-2.3	85.4*	i	2.7	24.4*
Cc1ccc(NC(=O)C2C(c3ccccc3)C2(Cl)Cl)c(C)c1 (stereo unspecified)	-5.4	i	-7.3	53.2*	i	0.3	62.2*
COc1ccccc1S(=O)(=O)Cc1ccc(C(=O)NCc2ccco2)o1	3.6	i	-1.1	0.3	i	-0.7	·
CCOC(=O)C1CCN(S(=O)(=O)c2cccc(-c3cn4cccc(C)c4n3)c2)CC1	-9.9	i	-11.7	0.1	i	2.7	·
CCOC(=O)C1=C(CC)OC(N)=C(C#N)C1c1ccsc1 (stereo unspecified)	-4.6	i	-3.5	-0.4	i	1.7	·
CCc1ccc(NC(=O)C2CCN(S(=O)(=O)c3ccc4c(c3)NC(=O)C(C)S4)CC2)cc1 (stereo unspecified)	-4.1	i	0.3	97.5*	i	5.1	97.2*
CCSc1nnc(NC(=O)NC(C)(C(F)(F)F)C(F)(F)F)s1	-25.1	i	-8.7	92.2*	i	31.5	93.2*
CCSC(=O)N=Nc1ccc(O)cc1	1.8	·	-8.2	-0.2	i	-2.7	·
C1CCCN(c2nc3nonc3nc2N2CCCCCC2)CC1	-9.0	i	2.1	-0.9	i	1.9	·
CC(=O)c1ccc(Oc2cc(-c3ccccc3)nc(-c3ccccc3)n2)cc1	-70.5	i	2.7	52.8*	i	5.3	-1.1	MPTP abs DR=>100;MPTP counter DR=>80
CC(=O)NCCC1CCN(C(=O)C2CCC(=O)N(C3CCCC3)C2)CC1 (stereo unspecified)	-2.2	i	0.2	-0.2	i	-1.0	·
O=C(C1CC1)N1CCC(c2nc(-c3ccc(S(=O)(=O)NCC4CCCO4)cc3)no2)CC1 (stereo unspecified)	14.3	i	-2.7	65.5*	i	11.9	16.5	MPTP abs DR=i;MPTP counter DR=45.8*
O=C(/C=C/c1ccc(Cl)cc1)NC(=S)Nc1ccccc1C(=O)O	6.7	i	-6.1	3.3	i	-1.3	·
CC1(C(=O)Nc2cccc(C#N)c2)CCN1C(=O)Cc1ccc(-c2ccccc2)cc1 (stereo unspecified)	·	·	·	92.5*	·	·	85.5*

High-throughput results as filed in PubChem.
